Results taken from PubChem BioAssay (Tox21).
“And” between values parts separate entries of the source, which are not always exact repeats. Equal values may be shown once. Results filed as inconclusive are left out. A call without a number means that no potency is given here. Values without a mark were called inactive. The source made the active and inactive calls. Unless noted, calls come from the whole dose curve.

Biological target: Nuclear receptor ROR-gamma (Homo sapiens) (UniProt P51449)
Experiment: qHTS assay to identify small molecule antagonists of the retinoid-related orphan receptor gamma (ROR-gamma) signaling pathway (AID 1159521; active = well fitted inhibition curve with a large enough effect in the repeat runs; note: nearly all actives have a fitted effect of over 50% in size;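 for activity change, negative = inhibition: CHO cells with doxycycline inducible ROR-gamma driving an RORE luciferase reporter; top concentration of the series differs between compounds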)
Conditions: Tet-on RORgamma CHO cells, RORE-luciferase, 16 h; series mostly up to 92.4 µM; activity change, negative = inhibition: at the top concentration
Procedure, shortened: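 Cells were plated, rested 4 h at 37 C, exposed to compounds for 2 h, then given 1 uM final doxycycline hyclate to induce RORγ expression. After 16 h, ONE-Glo luminescence from the ROR response element reporter was measured.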
Potency is the fitted concentration of half-maximal effect.

Q: For `CN(C)c1ccc(C(=O)c2ccc(N(C)C)cc2)cc1`, which Potency is on record?
A: inactive

Q: With `C#CCOS(=O)OC1CCCCC1Oc1ccc(C(C)(C)C)cc1` (stereo not drawn) as the molecule, how does the Potency read?
A: 1.94 µM (active) and 3.86 µM (active)

Q: With `CCOP(=S)(OCC)O/N=C(\C#N)c1ccccc1` as the molecule, how does the Potency read?
A: inactive

Q: For `NNC(=S)NN`, which Potency is on record?
A: 56 µM (active)

Q: Which Potency does the source give for `CC(C)(c1cc(Cl)c(O)c(Cl)c1)c1cc(Cl)c(O)c(Cl)c1` here?
A: inactive

Q: With `CCCCCCOC(=O)c1ccccc1C(=O)OCCCCCC` as the molecule, how does the Potency read?
A: inactive

Q: Which Potency does the source give for `Oc1cc(Cl)ccc1Oc1ccc(Cl)cc1Cl` here?
A: 15.7 µM (active) and 23.7 µM (active)

Q: Which Potency does the source give for `Nc1ccc(Cl)cc1N` here?
A: inactive

Q: Which Potency does the source give for `CCCCCc1cc(O)cc(O)c1` here?
A: inactive

Q: With `CC(C)(C)c1ccccc1O` as the molecule, how does the Potency read?
A: inactive

System: not listed separately
Experiment: qHTS assay to identify small molecule agonists of the AP-1 signaling pathway - cell viability counter screen (AID 1159525); note: nearly all actives have a fitted effect of over 55% in size
Conditions: ME-180 (cervical carcinoma) AP-1-bla cells viability, ATP luminescence, 5 h; series mostly up to 76.8 µM; viability change, negative = cytotoxic: at the top concentration
Procedure, shortened: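 Same-well cytotoxicity counter screen of the Tox21 10K library in ME-180 cells. The readout is ATP-dependent luminescence after 5 h compound treatment. Data are normalised to DMSO and tetra n-octyl ammonium bromide controls.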

Q: With `CN(C)c1ccc(C(=O)c2ccc(N(C)C)cc2)cc1` as the molecule, how does the Potency read?
A: inactive

Q: Which Potency does the source give for `CCN(N=O)C(N)=O` here?
A: inactive

Q: Which Potency does the source give for `Cc1c(COC(=O)[C@@H]2[C@H](/C=C(\Cl)C(F)(F)F)C2(C)C)cccc1-c1ccccc1` here?
A: inactive

Q: Which Potency does the source give for `CC(C)c1ccc(CO)cc1` here?
A: inactive

Q: For `O=[N+]([O-])c1c(Cl)c(Cl)c(Cl)c(Cl)c1Cl`, which Potency is on record?
A: inactive

Q: Which Potency does the source give for `CC(C)C(=O)OCC(C)(C)C(OC(=O)C(C)C)C(C)C` (stereo not drawn) here?
A: inactive

Q: With `C#CCOS(=O)OC1CCCCC1Oc1ccc(C(C)(C)C)cc1` (stereo not drawn) as the molecule, how does the Potency read?
A: inactive

Q: Which Potency does the source give for `CCOc1cc(C=O)ccc1O` here?
A: inactive

Q: Which Potency does the source give for `COc1ccc(C(CN(C)C)C2(O)CCCCC2)cc1` (stereo not drawn) here?
A: inactive

Q: Which Potency does the source give for `CCOP(=S)(OCC)O/N=C(\C#N)c1ccccc1` here?
A: inactive

Q: Which Potency does the source give for `COC(=O)c1sccc1S(=O)(=O)NC(=O)Nc1nc(C)nc(OC)n1` here?
A: inactive

Q: With `NNC(=S)NN` as the molecule, how does the Potency read?
A: inactive

Q: With `CCOc1cc(Oc2ccc(C(F)(F)F)cc2Cl)ccc1[N+](=O)[O-]` as the molecule, how does the Potency read?
A: inactive

Q: With `NCc1cccnc1` as the molecule, how does the Potency read?
A: inactive

Q: With `NC(=S)Nc1ccccc1` as the molecule, how does the Potency read?
A: inactive

Q: Which Potency does the source give for `O=P(Oc1ccccc1)(Oc1ccccc1)Oc1ccccc1` here?
A: inactive

Q: Which Potency does the source give for `Nc1c(Cl)cc([N+](=O)[O-])cc1Cl` here?
A: inactive

Q: Which “viability change, negative = cytotoxic” value does the source give for `CC(C)(c1cc(Cl)c(O)c(Cl)c1)c1cc(Cl)c(O)c(Cl)c1` here?
A: -13.2%

Q: Which Potency does the source give for `CC(C)Oc1cc(-n2nc(C(C)(C)C)oc2=O)c(Cl)cc1Cl` here?
A: inactive

Q: With `CCCCCCOC(=O)c1ccccc1C(=O)OCCCCCC` as the molecule, how does the Potency read?
A: inactive

Q: With `O=Cc1ccco1` as the molecule, how does the Potency read?
A: inactive

Q: With `N[C@@H](Cc1ccc(N(CCCl)CCCl)cc1)C(=O)O` as the molecule, how does the Potency read?
A: inactive

Q: With `Oc1cc(Cl)ccc1Oc1ccc(Cl)cc1Cl` as the molecule, how does the Potency read?
A: 15.8 µM (active)

Q: Which Potency does the source give for `Nc1ccc(Cl)cc1N` here?
A: inactive

Q: For `CCCCCc1cc(O)cc(O)c1`, which “viability change, negative = cytotoxic” value is on record?
A: -11.8%

Q: With `ClC1C(Cl)C(Cl)C(Cl)C(Cl)C1Cl` (stereo not drawn) as the molecule, how does the Potency read?
A: inactive

Q: With `C=C(C)C(=O)OCC1CO1` (stereo not drawn) as the molecule, how does the “viability change, negative = cytotoxic” value read?
A: -11.2%

Q: Which Potency does the source give for `O=C(CCl)c1ccccc1` here?
A: inactive

Q: For `C=C(C)[C@H]1Cc2c(ccc3c2O[C@@H]2COc4cc(OC)c(OC)cc4[C@@H]2C3=O)O1`, which Potency is on record?
A: inactive

Q: Which “viability change, negative = cytotoxic” value does the source give for `CCC(=O)O[C@H]1CC[C@H]2[C@@H]3CCC4=CC(=O)CC[C@]4(C)[C@H]3CC[C@]12C` here?
A: 3.75% [at 35.3 µM]

Q: With `CCCCCCCCOC(=O)c1ccccc1C(=O)OCCCCCCCC` as the molecule, how does the Potency read?
A: inactive

Q: With `CCCCC(CC)COC(=O)c1ccc(C(=O)OCC(CC)CCCC)c(C(=O)OCC(CC)CCCC)c1` (stereo not drawn) as the molecule, how does the Potency read?
A: inactive

Q: For `Nc1ccncc1`, which Potency is on record?
A: inactive

Q: With `CC(C)(C)c1ccccc1O` as the molecule, how does the “viability change, negative = cytotoxic” value read?
A: 0.424%

Q: With `c1nc[nH]n1` as the molecule, how does the Potency read?
A: inactive

Q: With `Nn1cnnc1` as the molecule, how does the Potency read?
A: inactive

Q: Which Potency does the source give for `Cc1ccccc1[N+](=O)[O-]` here?
A: inactive

Q: Which Potency does the source give for `O=S(=O)(Oc1ccc(Cl)cc1)c1ccc(Cl)cc1` here?
A: inactive
